Source: PubChem BioAssay (National Center for Advancing Translational Sciences (NCATS))
Sampled rows, rich in hits. Any-hit rate of the full collection: about 7.3%.
NPC1 promoter act – activators of NPC1 promoter. Huh7 NPC1 promoter luciferase reporter, 24 h. Potency, µM (series often up to 9.22 µM), for inactives: top-dose activation, most hits filed as activators. 320,000 tested, 2.4% active. AID 485313; note: % of control where 0% means no effect; nearly all actives have a fitted effect of over 60% in size
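Stable NPC1-promoter luciferase Huh7 line; cpd (DMSO) 24 h, 37 °C, 5% CO2; Amplite luciferase reagent 10 min RT; luminescence readout. qHTS format.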
Rab9 prom act – activates the Rab9 promoter; Huh7 Rab9 promoter-luciferase reporter, luminescence, 24 h; Potency, µM (titrated, usually from 9.22 µM), inactives show at the highest dose activation, negative = inhibition, actives largely listed as activators; 320,000 tested, 2.8% active; AID 485297; note: % of control where 0% means no effect; nearly all actives have a fitted effect of over 60% in size
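Luminescence read-out: Huh7 cells stably expressing Rab9-luciferase, treated 24 h with compound at 37 °C, then lysed with luciferase reagent for 10 min at ambient before reading.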
ELG1 genotox – induces genotoxicity in HEK293T cells with luciferase-tagged ELG1 | HEK293T ELG1-luciferase reporter, luminescence, 16 h | Potency, µM (doses to about 46 µM), inactives show at the top dose activity change, positive = activation, hits mostly activators | 330,000 tested, 1.3% active | AID 504466; note: % of control where 0% means no effect; nearly all actives have a fitted effect of over 60% in size
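Luminescence read-out: rising ELG1-luciferase signal, reflecting elevated ELG1 protein under genetic stress, flags genotoxic compounds. Cells were treated for 16 hr at 37 °C before ONE-Glo detection.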
SMN2 splice up – SMN2 splice variant enhancement; Potency, µM (top dose mostly 46.1 µM), without a hit: at the top dose activity change, positive = activation, actives largely listed as activators; AID 1458; HEK293 SMN2-luciferase splicing reporter, luminescence, 30-36 h; 210,000 tested, 2.8% active; note: % of control where 0% means no effect; nearly all actives have a fitted effect of over 55% in size
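qHTS luciferase splicing reporter: luminescence rises when SMN2 exon 7 is included in transfected HEK293 cells. Compound exposure lasted 30-36 h at 37C, with 4.5 mM final sodium butyrate as control, followed by a ONE-Glo read.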
FLuc counter – counter-screen for miR-21 project: firefly luciferase inhibitors or activators. P08659. purified FLuc, Km substrates, luminescence inhibition. Potency, µM (doses to about 57.5 µM), for inactives: top-dose activity change, negative = inhibition, hits mostly inhibitors. 360,000 tested, 6.9% active;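 note: plate controls were vehicle for no effect and reference inhibitor for full effect; nearly all actives have a fitted effect of over 55% in size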
Target sequence (P08659 whole entry, looked up): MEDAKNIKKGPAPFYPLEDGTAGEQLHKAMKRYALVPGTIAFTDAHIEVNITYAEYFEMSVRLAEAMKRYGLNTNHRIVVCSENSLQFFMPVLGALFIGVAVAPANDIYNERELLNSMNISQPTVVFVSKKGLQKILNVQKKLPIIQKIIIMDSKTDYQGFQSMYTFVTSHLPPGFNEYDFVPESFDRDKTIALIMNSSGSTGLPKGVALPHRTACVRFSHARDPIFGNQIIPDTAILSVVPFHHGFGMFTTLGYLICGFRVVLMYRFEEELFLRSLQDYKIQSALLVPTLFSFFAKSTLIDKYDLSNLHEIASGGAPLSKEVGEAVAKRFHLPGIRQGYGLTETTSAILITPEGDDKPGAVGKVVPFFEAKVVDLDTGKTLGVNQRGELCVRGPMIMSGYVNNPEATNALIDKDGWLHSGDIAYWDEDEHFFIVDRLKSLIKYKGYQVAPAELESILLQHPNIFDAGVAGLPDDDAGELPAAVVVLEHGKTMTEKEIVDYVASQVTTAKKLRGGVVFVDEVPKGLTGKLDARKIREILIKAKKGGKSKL
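Purified P. pyralis luciferase (10nM final) with 10uM D-luciferin and 10uM ATP (Km levels) in 50mM Tris acetate pH 7.5, 10mM Mg acetate, 0.01% Tween-20, 0.05% BSA; qHTS 6-point titration, ~60 µM downward; luminescence read.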
KinaseGlo FLuc – Kinase-Glo luciferase inhibition (counter-screen); Kinase-Glo luciferase, ATP luminescence, 8 min; Potency, µM (series often up to 38.3 µM), for inactives: at the highest dose activity change, negative = inhibition, most hits filed as inhibitors; 200,000 tested, 0.28% active; Q27757; note: % is set by controls: 0 for no effect and ±100 for the full control effect; nearly all actives have a fitted effect of over 60% in size
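Inhibition of Kinase-Glo luciferase light generation was assessed at 10 uM ATP in pH 7.2 imidazole buffer, with luminescence measured after eight minutes at ambient temperature.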
* = called active by the depositor; ? = inconclusive; nt = no result shown; [ ] = remark or other dose. Calls come from the whole dose curve; as a rule, active = well fitted curve in the direction sought with a large enough effect; inconclusive = small, poorly fitted or top-dose-only effect, or another doubt; inactive = no such curve, though single readings can be large; an effect the other way counts as inactive or inconclusive. Potency is the fitted concentration of half-maximal effect.

SMILES	NPC1 promoter act	Rab9 prom act	ELG1 genotox	SMN2 splice up	FLuc counter	KinaseGlo FLuc
C/C(=N\NC(=O)c1ccncc1)c1ccc(NC(=O)c2ccc(Cl)cc2)cc1	7.7%	26.9%	?	nt	nt	nt
Cn1cccc1/C=C1\SC(=Nc2cccc(O)c2)NC1=O	11.6%	?	?	nt	12µM*	nt
Cc1oc2ccc(O)cc2c1C(=O)c1ccc(Cl)cc1	-0.2%	16.8%	-2.2%	-21.1%	?	-2.4%
CCc1ccc(OCc2nc(-c3ccccn3)no2)c(Br)c1	0.316µM*	0.398µM*	?	0.501µM*	0.536µM*	-16.6%
O=C1/C(=C\Nc2ccc(OC(F)(F)F)cc2)CCN1c1ncccn1	?	2.51µM*	9.2µM*	17.2%	?	15.3%
COc1ccc(-n2ncc(Cl)c(Cl)c2=O)cc1	-42.3%	-50.5%	-21.6%	-83.5%	-10.2%	0.3%
CS(=O)(=O)c1nsc2nc(=O)c(/C=C3\C=Nc4ccccc43)c(N)n12	-0.7%	1.3%	4.4%	3.0%	15.1µM*	-1.2%
N#CC(=C1CCCC1)c1nc(-c2ccccc2O)cs1	2.82µM*	3.55µM*	3.66µM*	?	1.35µM*	?
COC1CCN(C(=O)C2CCC(=O)N(C3CCCCCC3)C2)CC1 (stereo not drawn)	?	?	?	nt	16.9µM*	nt
O=C(CN1CCCCC1)N/N=C/c1cccc(Cl)c1	-0.9%	0.6%	-1.5%	nt	1.6%	nt
CCOC(=O)c1nn(-c2ccc(C)c(C)c2)cc1O	?	15.4%	6.51µM*	0.4%	4.26µM*	-6.9%
O=C(O)c1cc(N/N=C/c2c(O)ccc3ccccc23)ccc1Cl	1.58µM*	1.41µM*	14.6µM*	nt	2.39µM*	nt
COc1ccc(N/C=C/C(=O)c2ccc3c(c2)OCO3)cc1OC	28.0%	?	?	17.3%	2.69µM*	-1.4%
N#Cc1ccccc1NC(=O)C(=O)NCC(c1ccc2c(c1)OCO2)N1CCN(c2ccccc2)CC1 (stereo not drawn)	nt	nt	nt	nt	3.7%	nt
COc1ccc(N=Nc2ccc(O)c3ncccc23)cc1	-5.5%	-32.6%	4.61µM*	nt	-14.0%	nt
CC(C)CNC(=O)c1cccc(C(=O)NCC(C)C)c1	0.9%	0.4%	-4.7%	-1.2%	1.7%	-0.3%
Cc1cc(OCC(=O)c2ccc(Br)cc2)ccc1N1C(=O)CCC1=O	10.2%	6.9%	-7.1%	-19.9%	-19.1%	0.8%
CC1CC1c1ccc(/C=C(\C#N)C(=O)Nc2ccccc2Cl)o1 (stereo not drawn)	16.2%	21.9%	17.6%	?	19µM*	-0.5%
CCC(=O)Nc1c(C(=O)N2CCCCCC2)cnn1-c1ccc(C)c(C)c1	-0.6%	-1.4%	-1.0%	7.6%	-0.3%	1.1%
CCSc1nc2c(c(=O)[nH]1)C(c1ccncc1)C(C(=O)OC)=C(C)N2 (stereo not drawn)	-7.5%	4.6%	-1.1%	15.2%	0.0%	2.2%
COc1ccc(OC)c(-c2csc(NC(=O)c3ccc(OCC4CCCO4)cc3)n2)c1 (stereo not drawn)	-3.9%	-25.2%	-4.2%	-25.3%	1.51µM*	-0.7%
CC(C)(C)c1ccc(C(=O)NC(=S)NNC(=O)COc2ccccc2)cc1	22.1%	?	?	nt	?	nt
COc1cccc(N=Nc2ccc(O)c3ncccc23)c1	21.6%	-17.6%	?	nt	6.01µM*	nt
CC1CCCC(C)N1C(=O)c1cc(-c2ccco2)on1 (stereo not drawn)	2.6%	7.9%	28.6%	nt	-15.5%	nt
COc1ccc(-c2cc(C(=O)N3CCCCC3C)no2)cc1OC (stereo not drawn)	nt	nt	nt	7.7%	-15.4%	nt
O=C1CCN(C(=O)c2ccc(Cl)cc2)N1	-3.2%	7.0%	1.7%	-4.5%	-7.2%	-5.5%
C/C(=N\NC(=O)c1ccc2c(c1)OCO2)c1ccc2c(c1)OCO2	?	3.55µM*	9.8%	15.8µM*	13.5µM*	-2.8%
CC1=NC(=O)C(N=Nc2ccccc2C(=O)O)N1c1ccccc1 (stereo not drawn)	7.3%	26.2%	-7.2%	11.9%	15.1µM*	1.8%
C/C(=N\NC(=O)c1ccc(NS(=O)(=O)c2cccs2)cc1)c1ccc(C(C)(C)C)cc1	-0.4%	-7.1%	0.1%	?	12µM*	-0.7%
Cc1ccc(C(=O)Nc2ccc(N3CCN(C)CC3)cc2)cc1C	0.794µM*	0.708µM*	1.83µM*	nt	3.38µM*	nt
